# Compounds with a hit are over-represented: about 11% of the library has one in this group of screens.
# Sm TGR inh: inhibitors of Schistosoma mansoni thioredoxin glutathione reductase; Potency, µM (top dose mostly 114 µM), inactives show top-dose activity change, negative = inhibition, usual class: inhibitors; 360,000 compounds, 3% hits; purified TGR, DTNB reduction, TNB absorbance 405 nm; AID 485364; Q962Y6; also: % is scaled to controls: 0 for no effect and ±100 for the full control effect; nearly all actives have a fitted effect of over 60% in size
#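 First, TGR (20 nM dispensed) and NADPH were mixed with compound. Second, a 15 min room-temperature incubation followed. Third, further NADPH and then DTNB were added to start the reaction. Finally, TNB absorbance was monitored kinetically.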
# AMA1 RON2 block: AMA1-RON2 (P. falciparum) interaction inhibition. AID 720542. Potency, µM (highest dose often 58.2 µM), for inactives: top-dose activity change, negative = inhibition, actives largely listed as inhibitors. AlphaScreen AMA1-biotinylated RON2 peptide binding. 360,000 compounds, 0.2% hits;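 also: 0% = vehicle wells and -100% = peptide control; nearly all actives have a fitted effect of over 45% in size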
#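 AMA1 (3D7) with his tag at 25 nM final met compounds first, then biotinylated RON2 peptide at 25 nM; detection used donor plus acceptor beads, 10 µg/mL apiece, read by AlphaScreen after 30 min at room temperature.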
# NS1 inh: influenza NS1 inhibition; Potency, µM (highest dose often 46.1 µM), for the others: at the highest dose activity, positive = more growth; 270,000 compounds, 0.4% hits; calls by dose curve; also: actives are rising curves; nearly all actives have a fitted effect of over 50% in size
#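 Growth recovery, yeast-based: influenza A NS1 expressed in S. cerevisiae causes slow growth, and suppressors are detected by OD600. The parent strain without NS1 is used as positive control.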
# Pf growth 48h: P. falciparum growth inhibition at 48 hours (one generation) | AID 504832 | 310,000 compounds, 5.9% hits | Potency, µM (doses to about 28.7 µM), for inactives: at the top dose activity change, negative = inhibition, actives largely listed as inhibitors | P. falciparum luciferase growth in erythrocytes, 48 h; also: % is scaled to controls: 0 for no effect and ±100 for the full control effect
#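 Erythrocytes infected with P. falciparum carrying an integrated firefly luciferase reporter (2% hematocrit, 0.1% parasitemia final) were exposed to compounds in RPMI 1640 with 0.5% Albumax at 37 C, 5% CO2. Growth inhibition was scored as reduced luminescence.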
# Pf growth 96h: inhibits malaria parasite growth, 96 h | P. falciparum luciferase reporter growth, 96 h | Potency, µM (titrated, usually from 28.7 µM), for the others: top-dose activity change, negative = inhibition, usual class: inhibitors | 320,000 compounds, 6.9% hits | AID 504834; also: % is scaled to controls: 0 for no effect and ±100 for the full control effect
#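 Erythrocytes infected with luciferase-expressing P. falciparum were dispensed at 2% hematocrit and 0.05% parasitemia (final), then incubated with compounds 96 hours at 37 C in 5% CO2. Luminescence after detection reagent addition reported growth.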
# Numbers without * were called inactive; ? = inconclusive; · = not tested or not shown; [ ] = another dose, or the depositor's remark. Unless noted, calls follow the shape of the dose curve; as a rule, active = well fitted curve in the direction sought with a large enough effect; inconclusive = small, poorly fitted or top-dose-only effect, or another doubt; inactive = no such curve, though single readings can be large; an effect the other way counts as inactive or inconclusive. Potency is read from the fitted curve at half-maximal effect.
SMILES,Sm TGR inh,AMA1 RON2 block,NS1 inh,Pf growth 48h,Pf growth 96h
O=C1NN(c2cccc(Br)c2)C(=O)/C1=C\c1ccccc1,50µM*,-3%,-8%,33%,-7%
COCc1cc(Sc2ccc(Cl)cc2)nc(-c2ccccc2)n1,-25%,56%,-3%,?,0%
O=C(NCCc1ccccc1O)c1cc2c(cc1[N+](=O)[O-])OCO2,·,-2%,·,·,·
CCOC(=O)C(CC(C)C)CP(=O)(O)CNC(=O)OCc1ccccc1 (stereo not given),-33%,26%,?,0%,7.4µM*
Cc1ccc(SC[C@H](c2ccccc2)N2CCN(CC(C)C)CCC2=O)cc1,32µM*,6%,7%,?,?
Cc1nn(Cc2ccc(Cl)c(Cl)c2)c(C)c1NC(=O)c1cc(CC(C)C)on1,0%,-1%,-135%,?,0.33µM*
CCN(CC)CCn1nc2c3c(cccc3c1=O)-c1ccccc1-2,·,-3%,-4%,4.1µM*,19%
COc1cc(C)nc(N2CCCC(C(=O)NC3CCC(C)CC3)C2)n1 (stereo not given),0%,-3%,?,28%,2.9µM*
O=C(CNC(=O)c1[nH]cnc1C(=O)NC(c1ccccc1)c1ccccc1)OCc1ccccc1,-4%,150%,?,?,1.9µM*
CN1CCC(=O)N([C@H](CSc2ccccc2)c2ccccc2)CC1,?,10%,-11%,32%,23%
CSc1c(CC(=O)Nc2ccccc2)n(Cc2ccccc2)c2ccccc12,2%,4%,3%,12µM*,?
CC(C(=O)c1c[nH]c2ccccc12)N1CCc2ccccc2C1 (stereo not given),-1%,0%,-9%,?,2.9µM*
COc1nnc(-c2ccc(N3CCOCC3)c(NC(=O)c3ccco3)c2)c2ccccc12,?,-6%,-59%,7.4µM*,13%
COc1ccc(OCC(=O)NC2CCCN(Cc3ccc(Cl)cc3)C2)cc1 (stereo not given),2%,0%,-5%,13µM*,?
COC(=O)C1=C(c2ccc(F)cc2OCc2ccccc2)C[C@@H]2CC[C@H]1N2C(=O)N1CCCC1,1%,0%,·,9.3µM*,?
CCCCN1C(=O)C(CC(=O)NCc2cccc3ccccc23)CC(C(=O)N2CCCCCC2)=C1C (stereo not given),·,-3%,·,·,·
CC1(C(=O)NCc2ccc(Cl)c(Cl)c2)Oc2cccnc2NC1=O (stereo not given),2%,4%,-4%,?,5.2µM*
COC(=O)[C@@H](Cc1ccccc1)NC(=O)Cn1cc(C)c(=O)[nH]c1=O,·,-4%,·,·,·
COC(=O)c1cc(-c2ccc(NC(C)=O)cc2)nc2ccccc12,-1%,34%,-7%,7%,-4%
CN(C)CCOC(=O)NC12CC3CC(CC(C3)C1)C2,4%,-13%,2%,0%,-2%
CSc1n[nH]c(-c2sccc2OCc2ccc(C)cc2)n1,-7%,-5%,-67%,?,4.1µM*
N/C(=N\OC(=O)c1ccc2ccccc2c1)c1ccc(Br)cc1,-8%,-6%[2.32 µM],3%,13µM*,293%
COc1cc(OC)cc(C(=O)NNC(=O)CN2C(=O)NC3(CCCC3)C2=O)c1,5%,1%,·,-4%,16%
C/C(=N\NS(=O)(=O)c1ccc(Cl)c([N+](=O)[O-])c1)c1ccc(C)o1,6.3µM*,-1%,3%,-26%,·
O=C(N/N=C/C1=C(N2CCOCC2)C(=C\c2ccccc2)/CC1)Nc1ccccc1,-6%,?,5%,3%,42%
SMILES,Sm TGR inh,AMA1 RON2 block,NS1 inh,Pf growth 48h,Pf growth 96h
Cc1ccc(S(=O)(=O)c2nnn3c2nc(NCCc2ccccc2)c2sccc23)cc1,3%,·,·,·,·
CCOc1ccc2c(c1)[N+](C)(C)C(C)(C)C=C2C,0%,-2%,·,1.2µM*,-24%
CC1CCN(C(=O)COC(=O)c2ccc(N3CCCC3=O)cc2)CC1,-9%,-2%[11.6 µM],·,0%,-1%
CCOc1ccc(NC(=O)Cn2cc(S(=O)(=O)NC)c(S(=O)(=O)NC)c2)cc1,1%,·,·,·,·
O=c1c2cccc3c2c(nn1CN1CCOCC1)-c1ccccc1-3,-5%,-5%,-66%,46%,?
CN(CCO)c1cc(N2CCC3(CC2)OCCO3)c2nonc2c1[N+](=O)[O-],28µM*,-11%,13%,4%,?
CCN1CCN(c2ncc3c(n2)CCN(CC(C)C)C3)CC1,-10%,·,·,·,·
CCN(C(=O)c1cnc(NC(C)C)cc1C(F)(F)F)c1ccc(Cl)cc1,5%,8%,6%,?,12µM*
O=C(NCC(=O)N(c1ccc2c(c1)OCO2)C(C(=O)NC1CCCC1)c1ccncc1)c1ccco1 (stereo not given),?,40µM*,-3%,17%,-13%
COc1cc(/C=N/N=C(\N)c2nonc2N)cc(OC)c1O,28µM*,51%,0%,71%,52%
C[C@H](NC(=O)c1nc[nH]c1C(=O)N[C@@H](C)c1ccccc1)c1ccccc1,-12%,122%,·,?,?
COc1ccc(-c2csc(-c3nc(-c4ccc(Br)s4)cs3)n2)cc1F,-8%,·,·,·,·
O=C(NCC(=O)N(c1ccc(Cl)cc1)C(C(=O)NC1CCCC1)c1ccncc1)c1ccco1 (stereo not given),9%,3%,-3%,-11%,9%
COc1ccccc1CNC(=O)Cn1ncc2c(=O)oc3ccc(C)cc3c21,-15%,·,·,·,·
COc1cccc(C(O)c2cnc(C(C)C)n2C)c1 (stereo not given),0%,-4%,0%,7%,29%
C/C(CCN1CCc2nc(-c3ccccc3)c(-c3ccccc3)cc2C1)=N\O[C@@H](C)c1cc(-c2c(C)cc(C)cc2C)no1,-3%,0%,?,?,13µM*
NC(=O)c1ccsc1NC(=O)COC(=O)c1nc(Cl)ccc1Cl,-8%,4%,·,13%,31%
Cc1ccc(NC(=S)NCc2ccc(Cl)cc2)c(OC(F)F)c1,-24%,48%,-37%,?,4.1µM*
COCCN1Cc2cccc(C(=O)Nc3ccc(-c4nc5ccccc5[nH]4)cc3)c2C1=O,1%,-5%,7%,?,?
CCCc1nc(SCC(=O)O)c2sc(=S)n(-c3ccccc3)c2n1,-22%,-3%,-3%,19%,5%
Cc1cccc(OC(C)C(=O)Nc2nc(-c3cccnc3)cs2)c1 (stereo not given),·,2%,·,·,·
O=C(OCCSCCOC(=O)C1CC=CCC1)C1CC=CCC1 (stereo not given),·,45%,·,·,·
COc1cc(NC(=O)CC(C)S(=O)(=O)c2cc3c(cc2C)NC(=O)CO3)cc(OC)c1OC (stereo not given),-10%,-9%,5%,7%,0%
Cc1cccc(C)c1NC(=O)CC1SC2=NCCN2C1=O (stereo not given),25µM*,4%,11%,-22%,·
